Activity calls are given as the source filed them. Rule for the calls: active = hit-call score of the fitted dose curve at least 0.9, where 1 is the maximum; inactive = score below 0.9.
Tests used:
Details in all cases: mRNA level, 48 h; actives raise or lower the signal
CYP3A5 (gene 1577) = experiment: LTEA_HepaRG_CYP3A5: Life Technologies and Expression Analysis (LTEA) Assay for CYP3A5 using HepaRG (AID 2283493)
Procedure, shortened: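 Readout was CYP3A5 mRNA by qRT-PCR. HepaRG cultures were exposed for 48 h in serum-free induction medium to chemicals at up to 100 uM, and responses were fitted in both directions relative to DMSO vehicle.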

[1] = read-out: Fatty Acid-Binding Protein 1 (FABP1), FABP1 (gene 2168); experiment: LTEA_HepaRG_FABP1: Life Technologies and Expression Analysis (LTEA) Assay for Fatty Acid-Binding Protein 1 (FABP1) using HepaRG (AID 2283494)
Procedure, shortened: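 Values reflect bidirectional concentration-response fitting of FABP1 mRNA change against 0.5% DMSO controls. Human HepaRG cultures received eight half-log doses (top 100 uM) for 48 h; expression quantified by TaqMan qRT-PCR with housekeeping-gene normalization.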

[2] = read-out: Cytochrome P450 4A22 (Homo sapiens) (UniProt Q5TCH4); experiment: LTEA_HepaRG_CYP4A22: Life Technologies and Expression Analysis (LTEA) Assay for Cytochrome P450 4A22 (CYP4A22) using HepaRG (AID 2283495)
Procedure, shortened: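 Gene expression measured by qRT-PCR against three housekeeping genes (ACTB, GAPDH, POLR2A), with gain or loss fitted relative to 0.5% DMSO vehicle. HepaRG cultures received 48 h chemical treatment, top concentration 100 uM, half-log steps, duplicate wells.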

[3] = read-out: Cytochrome P450 7A1 (Homo sapiens) (UniProt P22680); experiment: LTEA_HepaRG_CYP7A1: Life Technologies and Expression Analysis (LTEA) Assay for Cytochrome P450 7A1 (CYP7A1) using HepaRG (AID 2283496)
Procedure, shortened: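 Using 0.5% DMSO as vehicle and baseline, chemicals were tested in duplicate over an 8-point range from 100 uM on HepaRG cells for 48 h; qRT-PCR signals were normalised to ACTB, GAPDH and POLR2A.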

[4] = read-out: Glutathione S-Transferase (GSTA2), GSTA2 (gene 2939); experiment: LTEA_HepaRG_GSTA2: Life Technologies and Expression Analysis (LTEA) Assay for Glutathione S-Transferase (GSTA2) using HepaRG (AID 2283497)
Procedure, shortened: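 Oxidative-stress marker GSTA2 is quantified by TaqMan qRT-PCR in HepaRG cultures treated 48 h across an eight-point range to 100 uM. Expression is normalized to endogenous controls and compared with 0.5% DMSO vehicle.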

[5] = read-out: Glutamate-cysteine ligase catalytic (GCLC), GCLC (gene 2729); experiment: LTEA_HepaRG_GCLC: Life Technologies and Expression Analysis (LTEA) Assay for Glutamate-cysteine ligase catalytic (GCLC) using HepaRG (AID 2283498)
Procedure, shortened: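 Oxidative-stress marker GCLC is measured as mRNA change in human HepaRG liver cells after 48 h chemical treatment in 0.5% DMSO, eight concentrations from 100 uM. Activity is fitted bidirectionally against vehicle.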

[6] = read-out: growth arrest and DNA damage 45 (GADD45G), GADD45G (gene 10912); experiment: LTEA_HepaRG_GADD45G: Life Technologies and Expression Analysis (LTEA) Assay for growth arrest and DNA damage 45 (GADD45G) using HepaRG (AID 2283499)
Procedure, shortened: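 GADD45G transcript level by qRT-PCR (housekeeping-normalized: ACTB, GAPDH, POLR2A) after 48 h chemical treatment of a single HepaRG lot in serum-free induction medium; eight-point half-log series up to 100 uM in 0.5% DMSO, duplicates, up- or down-regulation scored.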

[7] = read-out: Glutathione S-transferase M3 (GSTM3), GSTM3 (gene 2947); experiment: LTEA_HepaRG_GSTM3: Life Technologies and Expression Analysis (LTEA) Assay for Glutathione S-transferase M3 (GSTM3) using HepaRG (AID 2283501)
Procedure, shortened: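 GSTM3 transcript levels came from Fluidigm TaqMan qRT-PCR normalized to three housekeeping genes, fitted in both directions against DMSO. HepaRG cultures received chemicals for 48 h in serum-free induction medium (0.5% DMSO), 8 half-log concentrations up to 100 uM, duplicate.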

[8] = read-out: Heat shock 70 kDa protein 1 (HSPA1A), gene 3303; experiment: LTEA_HepaRG_HSPA1A: Life Technologies and Expression Analysis (LTEA) Assay for Heat shock 70 kDa protein 1 (HSPA1A) using HepaRG (AID 2283502)
Procedure, shortened: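 An oxidative-stress marker readout: HepaRG cells treated 48 h in duplicate with an eight-point series (highest 100 uM) had HSPA1A mRNA quantified by TaqMan qRT-PCR. Activity was fitted in both directions using 0.5% DMSO as baseline.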

[9] = read-out: Glutamate-cysteine ligase regulatory (GCLM), GCLM (gene 2730); experiment: LTEA_HepaRG_GCLM: Life Technologies and Expression Analysis (LTEA) Assay for Glutamate-cysteine ligase regulatory (GCLM) using HepaRG (AID 2283500)
Procedure, shortened: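 In this multiplexed HepaRG gene-expression assay, GCLM mRNA change after 48 h treatment (8 concentrations, max 100 uM) was scored against DMSO by bidirectional curve fitting.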

Measured: AC50

Nc1cccc(N)c1
inactive: CYP3A5 (gene 1577) | [1] | [2] | [3] | [4] | [5] | [6] | [7] | [8]

O=C(O)c1cccc(N(Cc2cccnc2)c2ccc(OC(F)F)c(OC(F)F)c2)c1
active: [1] 87 µM | [3] 4.48 µM
inactive: CYP3A5 (gene 1577) | [2] | [4] | [5] | [6] | [7] | [8]

O=C1CCC(N2C(=O)c3ccccc3C2=O)C(=O)N1 (centres undefined)
inactive: CYP3A5 (gene 1577) | [1] | [2] | [3] | [4] | [5] | [6] | [9] | [7] | [8]

CCCCCCCCCCCCc1ccccc1
inactive: CYP3A5 (gene 1577) | [1] | [2] | [3] | [4] | [5] | [6] | [7] | [8]

CCCCCCCCCCCCCCCO
inactive: CYP3A5 (gene 1577) | [1] | [2] | [3] | [4] | [5] | [6] | [7] | [8]

Cn1c(=O)c2c(ncn2C)n(C)c1=O
inactive: CYP3A5 (gene 1577) | [1] | [2] | [3] | [4] | [5] | [6] | [9] | [7] | [8]

O=C(O)c1cccc(Oc2ccccc2)c1
active: [1] 50 µM
inactive: CYP3A5 (gene 1577) | [2] | [3] | [4] | [5] | [6] | [9] | [7] | [8]

CCOCCO
inactive: CYP3A5 (gene 1577) | [1] | [2] | [3] | [4] | [5] | [6] | [9] | [7] | [8]

Nc1nc2ncc(CNc3ccc(C(=O)N[C@@H](CCC(=O)O)C(=O)O)cc3)nc2c(=O)[nH]1
inactive: CYP3A5 (gene 1577) | [1] | [2] | [3] | [4] | [5] | [6] | [9] | [7] | [8]

Cn1c(=O)cc(Oc2ccc(F)cc2F)c2cnc(NCC(C)(C)O)nc21
active: CYP3A5 (gene 1577) 50 µM | [6] 9.17 µM
inactive: [1] | [2] | [3] | [4] | [5] | [9] | [7] | [8]

Fc1ccccc1[C@@H](F)COC1CCC(Nc2ncnc3[nH]ncc23)CC1 (some centres undefined)
inactive: CYP3A5 (gene 1577)
active: [1] 64 µM | [2] 23 µM | [3] 77.1 µM | [4] 37.5 µM | [5] 50 µM | [6] 30 µM | [7] 65.2 µM | [8] 50 µM

CCCCC(CC)COC(=O)CCCCCCCCC(=O)OCC(CC)CCCC (centres undefined)
inactive: CYP3A5 (gene 1577) | [1] | [2] | [3] | [4] | [5] | [6] | [9] | [7] | [8]

O=C(NS(=O)(=O)/C=C/c1ccccc1)c1ccc(F)cc1Cl
inactive: CYP3A5 (gene 1577) | [2] | [4] | [5] | [6] | [9] | [7] | [8]
active: [1] 2.67 µM | [3] 23.4 µM

CC1(C)C(=O)N(Br)C(=O)N1Br
inactive: CYP3A5 (gene 1577) | [1] | [2] | [3] | [4] | [5] | [6] | [9] | [7] | [8]

CCn1nc(Cc2ccccc2)cc1C1CCN(C[C@H]2C[C@H](N(C)[C@@H](C(=O)O)C(C)C)C[C@@H]2c2cccc(F)c2)CC1
inactive: CYP3A5 (gene 1577) | [1] | [5] | [7] | [8]
active: [2] 43.5 µM | [3] 13.4 µM | [4] 50 µM | [6] 76.1 µM

Oc1ccc2c(c1)-c1ccccc1C2
inactive: CYP3A5 (gene 1577) | [1] | [2] | [4] | [5] | [6] | [9] | [7] | [8]
active: [3] 4.87 µM

C=CCCCCCCCCC(=O)O
inactive: CYP3A5 (gene 1577) | [1] | [2] | [3] | [4] | [5] | [6] | [7] | [8]

O=C1OC(=O)C2C3C=CC(C3)C12 (centres undefined)
inactive: [1] | [2] | [3] | [4] | [5] | [6] | [7] | [8]

CN(C)c1ccc(N=NS(=O)(=O)O)cc1
active: [1] 50 µM | [2] 9.92 µM | [3] 2.51 µM
inactive: [4] | [5] | [6] | [7] | [8]

CC[C@H]1CC[C@H](NCc2cc3c(cc2OC)[C@H]2C[C@H]2C(=O)N3C)[C@H](c2ccccc2)N1
inactive: [1] | [3] | [4] | [5] | [7] | [8]
active: CYP3A5 (gene 1577) 50 µM | [2] 76.8 µM | [6] 50 µM

O=C1CCCCCN1
inactive: CYP3A5 (gene 1577) | [1] | [2] | [3] | [4] | [5] | [6] | [7] | [8]

CC(C)CCO
inactive: CYP3A5 (gene 1577) | [1] | [4] | [5] | [6] | [7] | [8]

Reference: PubChem BioAssay (EPA / NIEHS)
